From PubChem BioAssay
Pf Dd2 growth: blocks in vitro growth of P. falciparum Dd2. P. falciparum Dd2 growth, SYBR Green, 72 h. Potency, µM (doses to about 28.9 µM), hits mostly inhibitors. actives 4.3% (n = 120,000). AID 1347417; active means well fitted inhibition curve with a large enough effect; further: nearly all actives have a fitted effect of over 65% in size
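Infected erythrocytes (Dd2, 0.3% parasitemia, 2.5% hematocrit final) are added to compound in RPMI-1640/Albumax II medium, grown 72 h at 37C in low oxygen, then lysed with saponin/Triton-X containing SYBR Green and read by fluorescence.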
Large screens that a line does not name were inactive; ! = not active in a repeat. Many of the other results were omitted from the sample, so hits are more common in it than they were.

COc1ccccc1NC(=O)c1sc2cccc(Cl)c2c1Cl	none
Cc1ccc(C)c(NC(=O)CN2C(=O)C3(SCC(=O)N3c3ccc(C)c(C)c3)c3ccccc32)c1 (stereo not drawn)	Pf Dd2 growth 11.2µM
COc1ccc(CCNC(=O)c2cnn(-c3ccc(F)cc3)c2C2CCN(C(=O)OC(C)(C)C)CC2)cc1OC	Pf Dd2 growth 7.9µM
CC1=C[C@@H](CO)[C@H](C(C)C)C[C@H]1CC(=O)N1CCN(c2ccccn2)CC1	none
C=CCNC(=O)c1cn2c(n1)CN(C(=O)OCc1ccccc1)CC2	none
C[S+](=O)([O-])N1CCC2(CC1)C(=NC1CCCCC1)NC(=O)N2c1cccnc1	none
Cc1nnc(N2CCC(CO)(CN3CCCC3)CC2)c2ccccc12	none
CCN(CC)CCn1c(=N)n(CCOc2ccccc2Cl)c2ccccc21	Pf Dd2 growth 4.5µM
O=C(Nc1ccccc1)N1Cc2[nH]cnc2C[C@H]1c1nc(-c2ccccc2)no1	none
Cc1cc(C)cc(C(=O)n2nc(C)c(S(=O)(=O)N3CCCCCC3)c2C)c1	none
COc1ccc(C)cc1NC(=O)c1oc2ccc(S(=O)(=O)N3CCCCC3)cc2c1C	none
O=C(c1ccn[nH]1)N1CCC(c2nc(CCOCC3CCCC3)no2)C1 (stereo not drawn)	none
O=C(O)CCC(=O)Nc1sc2c(c1C(=O)Nc1ccccc1)CCCCC2	none
CCOc1ccc(-c2nnc3n2CCCC3)cc1OCC	none
CCOC(=O)C1CCN(C(=O)c2cc3sc(C)cc3n2C)CC1	none
O=C(NC[C@H]1OC[C@@H](NC2CCC2)[C@@H]1O)Nc1ccccc1	none
COCCn1cnc2ccc(OCc3ccc(Cl)cc3)nc2c1=O	Pf Dd2 growth 11µM
CCN1C(=O)COC[C@@H]1[C@H](O)c1ccc(NC(=O)COc2ccccc2)cc1	none
O=[S+]1([O-])NCC2(CCN(Cc3ccncc3)C2)Oc2ncccc21 (stereo not drawn)	none
COc1cccc(C2CCN(Cc3cn(-c4ccccc4)nn3)C2)c1OC (stereo not drawn)	Pf Dd2 growth 13µM
CN1C[C@@H](NS(=O)(=O)c2ccc(Cl)cc2)C[C@H]1c1nc(-c2ccc(F)cc2)no1	none
Cc1nn(-c2ccc(C(F)(F)F)cc2)c(C)c1[C@@H]1C=C[C@@H](NC(=O)CSCC(=O)O)C1	none
CC(C)COC(=O)/C(C#N)=C\c1ccc(-c2ccccc2Cl)o1	Pf Dd2 growth 1.1µM
COc1cccc(C(=O)n2nc(-c3ccco3)nc2NCc2cccs2)c1	none
O=C(CNC(=O)c1ccccc1F)OCc1cc(=O)n2ccsc2n1	none
O=C(Cc1ccc2c(c1)OCO2)N1CCOCC2(CN(Cc3cc(F)cc(F)c3)C2)C1	none
COc1ccc(Cl)cc1C(=O)N1CCC2(CC1)N(C)C(=O)CS2(=O)=O	none
COCCC1(NC(=O)C2CCOCC2)CCN(C(=O)C(C)c2ccccc2)CC1 (stereo not drawn)	none
O=C(CSc1nncn2c1cc1sccc12)Nc1ccccc1C(F)(F)F	none
CCc1noc(-c2ccc(N3CCCCC3C)c([N+](=O)[O-])c2)n1 (stereo not drawn)	none
COc1cc(C(CC(=O)Nc2cccc(C(C)=O)c2)N2Cc3ccccc3C2=O)cc(OC)c1OC (stereo not drawn)	Pf Dd2 growth 10µM
c1ccc2oc(-c3nccn3CCc3noc(C4CCCO4)n3)cc2c1 (stereo not drawn)	none
CC(C)S(=O)(=O)c1oc(-c2cccs2)nc1S(=O)(=O)c1ccc(F)cc1	Pf Dd2 growth 10µM
CCCCNC(=O)c1nnn2c1COC(c1ccc(C)cc1)C2 (stereo not drawn)	none
O=C(NCc1ccc(F)cc1)N1CCC(Oc2ncccc2C(=O)N2CCOCC2)C1 (stereo not drawn)	none
CCc1nc2c(c(-c3ccc(OC)cc3)n1)CCN([S+](=O)([O-])c1cccs1)CC2	none
Cc1ccc(-c2cn3c(n2)sc2cc(C(=O)NCCC4=CCCCC4)ccc23)cc1	none
CC(C)CC(=O)N1CCC2(CC1)NCCc1c2[nH]c2ccccc12	none
Cc1ccc(NC(=O)Cn2ccn3nc(-c4ccc(F)cc4)c(CO)c3c2=O)cc1	none
CCOc1ccc(Nc2nc(Nc3ccc(OCC)cc3)nc(N3CCOCC3)n2)cc1	none
O=C(c1ccc[nH]1)N1CCN(C(=O)c2nnn3c2COC(c2ccc(Cl)cc2)C3)CC1 (stereo not drawn)	none
O=C(Nc1nonc1-c1ccc(Cl)cc1)c1ccccc1F	none
COc1ccccc1Nc1sc(C(=O)c2ccc(C)cc2C)c(N)c1S(=O)(=O)c1ccccc1	none
COc1cccc(CN2CC[C@H](c3nc4cc(Cl)ccc4o3)C2)c1	none
Cc1cccc(NC(=O)C(=O)NCC(c2ccc3c(c2)OCO3)N2CCN(c3ccccc3)CC2)c1 (stereo not drawn)	none
CC(C)OC(=O)N1CCC(Oc2ccc3c(cnn3CCC(=O)O)c2)CC1	none
O=C(O)Cc1cc(C2CCN(Cc3cn(-c4ccccc4)nn3)CC2)n[nH]1	none
COCCCn1c(=O)c2sccc2n2c(CCCC(=O)Nc3cccc(C(F)(F)F)c3)nnc12	none
O=C1NC2(CCN([S+](=O)([O-])c3cccc(C(F)(F)F)c3)C2)COc2ccccc21 (stereo not drawn)	none
COCCC(=O)N1CCCCCC1c1nnc(-c2ccccc2)o1 (stereo not drawn)	none
Cn1cccc1C(=O)N[C@H]1CCN2C(=O)N(c3cccc(F)c3)C(=O)[C@@H]2C1	none
O=C(Cc1ccc(Cl)cc1)N1CC(c2nnc(-c3ccncc3)o2)C2(CCOCC2)C1 (stereo not drawn)	none
O=C(c1ccncc1)N1CCCC(COc2ccccc2C(=O)N2CCOCC2)C1 (stereo not drawn)	none
Cc1cccc(-c2nocc2CCC(=O)N2CCN(c3ccccn3)CC2)c1	none
CCOC(=O)c1c(C)sc(-c2c(-c3cccc(Cl)c3)[nH]c3c2c(=O)n(C)c(=O)n3C)c1O	none
CCc1ccc(NC(=O)CC(c2cc(OC)c(OC)c(OC)c2)N2Cc3ccccc3C2=O)cc1 (stereo not drawn)	none
CNC(=O)[C@@H]1CN(C(=O)Cc2ccccc2C)C[C@H]1COC	none
O=C1CC(c2ccccc2)N(C(=O)CNC(=O)c2[nH]nc3c2COc2ccccc2-3)CCCCCN1 (stereo not drawn)	Pf Dd2 growth 2.51µM
COc1cccc(Nc2ccc3c(n2)C(C)(C(=O)NCCc2ccccn2)CN(C)C3)c1 (stereo not drawn)	Pf Dd2 growth 3.2µM
Cc1cc(NC(=O)CCS(=O)(=O)c2cc(Br)cc3c2N(C(=O)C2CC2)CC3)ccc1Br	Pf Dd2 growth 4.5µM
COC[C@H](C)NC(=O)c1cn2cc(-c3ccc(OC)cc3F)n(C)c(=O)c2n1	none
CCn1c(CNC(=O)c2ccc(OC)cc2)nnc1SCC(=O)Nc1cccc(C)c1C	none
COc1cccc2c1OCC(C(=O)N1CCC(c3noc(C)n3)CC1)C2 (stereo not drawn)	none
COc1ccc(Nc2cc3c(cn2)CN(Cc2ccncc2)CCN3)cn1	none
CCC(=O)N1CCc2cc(Br)cc(S(=O)(=O)NCCc3ccccc3)c21	none
Cc1ccc(C)c(C(=O)c2c(N)c(-c3nc(-c4ccc5c(c4)OCO5)cs3)c3ccccn23)c1	Pf Dd2 growth 8.9µM
CCSc1nnc2c(n1)OC(c1ccc(OC)c(OC)c1)N(C(C)=O)c1ccccc1-2 (stereo not drawn)	none
COCC1CCN(Cc2cc3cc4c(cc3nc2-c2ccc(Cl)cc2)OCO4)C1 (stereo not drawn)	none
O=C(CCC1CCCN(Cc2cccn2-c2nccs2)C1)Nc1ccccc1F (stereo not drawn)	Pf Dd2 growth 7.1µM
CCCOC(=O)c1cccc(Nc2nc(C(=O)OCC)nc3ccccc23)c1	Pf Dd2 growth 5.6µM
CN(Cc1ccc(-c2ccccc2)cc1)Cc1cccc(OC(F)(F)F)c1	none
Cc1cc(C)cc(OCCn2c(CCNC(=O)C3CCCCC3)nc3ccccc32)c1	none
Cc1nn(C)cc1C(=O)N1C[C@H]2CC[C@@H]1CN(C(=O)c1cccnc1)C2	none
